Measurements published in the antibiotic and cytotoxicity screens of Wong et al. (2023).
Out of some 39,000 compounds screened, about 3,300 (8.5%) were called active. For the sample, actives were picked, then their nearest neighbours and some compounds at random.

What follows are compounds tested on HepG2 (assay: cytotoxicity call (relative viability < 0.9)). Settings: 10 µM.

Structure (SMILES) | cytotoxicity call
CNC(=O)Oc1ccc2c(c1)C1(C)CCN(C)C1N2C (centres undefined) | active
C[N+](C)(C)C[C@H]1CCC[C@@H]1O | inactive
Cc1o[nH]c(=O)c1C[C@@H](N)C(=O)O | inactive
NCCc1cc(O)c(O)cc1O | inactive
Cc1[nH]c2ccccc2c1CN(C)C | inactive
COc1ccc2c3c([nH]c2c1)C(C)=NCC3 | inactive
CC(N)C(O)c1ccccc1.Cl (centres undefined) | inactive
CN1CCC2(C)c3cc(O)ccc3N(C)C12.O=C(O)C=CC(=O)O (centres undefined) | active
COCCCNC(=O)C1[C@@H]2CC[C@H]1CNC2 (some centres undefined) | inactive
Cn1cc(NC(=O)c2cc(NC(=O)CNC(=N)N)cn2C)cc1C(=O)NCCC(=N)N | inactive
c1cnc(N[C@@H]2CO[C@@]3(CCNC3)C2)cn1 | inactive
O=C(O)CF.[NaH] | inactive
CN1C[C@@H]2c3nc(N(C)C)ncc3CS(=O)(=O)[C@H]2C1 | inactive
NC(N)=NOCC[C@H](N)C(=O)O | inactive
CC(C)(C)[C@@]1(O)C[C@H]2OC(=O)C[C@]23C(=O)O[C@H]2OC(=O)[C@@H](O)[C@]231 | inactive
CN1C(=O)N(C)C2C1N(C)C(=O)N2C (centres undefined) | inactive
N[C@@H](Cn1oc(=O)[nH]c1=O)C(=O)O | inactive
c1ccc2sc(C3(N4CCCCC4)CCCCC3)cc2c1 | inactive
COc1ccc(CCN)cc1OC | inactive
Cl.O=C1CCC2(O)C3Cc4ccc(O)c5c4C2(CCN3CC2CC2)C1O5 (centres undefined) | inactive
CC(C)[C@@]1(NC(=O)[C@H]2C[C@@H]3c4cccc5[nH]cc(c45)C[C@H]3N(C)C2)O[C@@]2(O)[C@H]3CCCN3C(=O)[C@@H](Cc3ccccc3)N2C1=O | inactive
COCCCNC(=O)[C@@]1(Cc2ccccc2CN=[N+]=[N-])N=C(c2ccc(OCCCO)cc2)O[C@H]1c1ccccc1N=[N+]=[N-] | inactive

Structure (SMILES) | cytotoxicity call
CCCCCCCCCCCCCCCC[n+]1ccccc1.[Cl-] | active
O=c1[n-]c(=O)n(Cl)c(=O)n1Cl.[Na+] | inactive
O=[As]O[As]=O (centres undefined) | active
CN1CCN(Cc2ccc[nH]2)CC1 | inactive
CC(C)(C)[C@]1(O)C[C@@H]2OC(=O)C[C@]23C(=O)O[C@@H]2OC(=O)[C@H](O)[C@]231 | inactive
CCN1C[C@]2(COC)CC[C@H](O)[C@@]34[C@@H]2[C@@H](OC)[C@@H]([C@@H]13)[C@@]1(OC(C)=O)C[C@H](OC)[C@H]2C[C@H]4[C@@H]1[C@@H]2OC(C)=O | inactive
CC(C)C[C@H]1C(=O)N2CCC[C@H]2[C@]2(O)O[C@](NC(=O)[C@@H]3C=C4c5cccc6[nH]c(Br)c(c56)C[C@H]4N(C)C3)(C(C)C)C(=O)N12 | inactive
NC(=O)c1ccc(N)nc1 | active
O=C(OC1CC2CCC(C1)[N+]21CCCC1)C(O)(c1ccccc1)c1ccccc1.[Cl-] (centres undefined) | inactive
C=C[C@H]1CN2CC[C@@H]1C[C@@H]2CO | inactive
Cc1c(N)nc([C@H](CC(N)=O)NC[C@@H](N)C(N)=O)nc1C(=O)N[C@H](C(=O)N[C@@H](C)[C@H](O)[C@@H](C)C(=O)N[C@@H](C(=O)NCCc1nc(-c2nc(C(=O)NCCC[S+](C)C)cs2)cs1)[C@@H](C)O)[C@@H](O[C@H]1O[C@H](CO)[C@H](O)[C@@H](O)[C@H]1O[C@H]1O[C@H](CO)[C@@H](O)[C@H](OC(N)=O)[C@@H]1O)c1c[nH]cn1 | inactive
CC1(C)CCC(C)(C)c2cc(-c3csc(CC#N)n3)ccc21 | inactive
CCOCC(=O)N1CC[C@H]2CNC[C@H]21 | inactive
CCn1cnc2c(Nc3cccc(Cl)c3)nc(N[C@@H]3CCCC[C@@H]3N)nc21 | active
C[C@H](CO)N1C[C@H](C)[C@H](CN(C)C(=O)Oc2ccc3ccccc3c2)OCc2cn(nn2)CCCC1=O | inactive
O=c1[nH]c2ccccc2n1C1CCN(CCCC(c2ccc(F)cc2)c2ccc(F)cc2)CC1 | active
CN[C@@H]1[C@@H]2[C@H]3CCN2C[C@H]1O3 | inactive
O=C(C1CCCC1)N1C[C@@H]2CCNC[C@@H]21 | inactive
Cn1ccnc1C(=O)N[C@H]1CN[C@@H]2CCCO[C@@H]12 | inactive
C[C@]12CC[C@@H]3c4ccc(OC(=O)N(CCCl)CCCl)cc4CC[C@H]3[C@@H]1CC[C@@H]2OP(=O)(O)O | inactive
NCCc1ccc(S(=O)(=O)F)cc1 | inactive
COc1ccc(OC(=O)N(C)C[C@@H]2OCc3ccccc3-c3c(n(C)c4ccccc34)C(=O)N([C@@H](C)CO)C[C@H]2C)cc1 | active

Structure (SMILES) | cytotoxicity call
CCC(N)C(O)c1ccc(O)c(O)c1.Cl (centres undefined) | active
Cc1cc2ccccc2n1CCN | inactive
CCNC(=O)[C@H]1O[C@@H](n2cnc3c(N)ncnc32)[C@H](O)[C@@H]1O | inactive
CC12CCC3C(CCC4CC(O)CCC43C)C1CCC2O (centres undefined) | inactive
CCS(=O)(=O)N1C[C@@H]2CCN[C@@H]2C1 | inactive
Cc1noc(C)c1C(=O)N1C[C@@H]2CCN[C@@H]2C1 | inactive
CC(=O)OC1CC2C(C)(C)C(=O)C=CC2(C)C2CCC3(C)C(=CC(=O)OC3c3ccoc3)C12C (centres undefined) | active
CC1=C(O)C(=O)C=C2C1=CC=C1C2(C)CCC2(C)C3CC(C)(C(=O)O)CCC3(C)CCC12C (centres undefined) | active
Cc1ccc(OC(=O)N(C)C[C@H]2OCc3ccccc3-c3c(n(C)c4ccccc34)C(=O)N([C@H](C)CO)C[C@H]2C)cc1 | inactive
O[C@H]1CNC[C@@H]1N1CCCC1 | inactive
Nc1nc(Cl)ncc1[N+](=O)[O-] | inactive
CNC(=O)Oc1ccc2c(c1)[C@]1(C)CCN(C)[C@@H]1N2C.CNC(=O)Oc1ccc2c(c1)[C@]1(C)CCN(C)[C@@H]1N2C.O=S(=O)(O)O | inactive
C[C@]12C(=O)OC(=O)[C@]1(C)[C@H]1CC[C@H]2O1 | active
O=c1[nH]oc2c1CCNC2 | inactive
C[N+](C)(C)CCCCCCCCCC[N+](C)(C)C.[Br-].[Br-] | inactive
OCc1ccc2c(c1)OCO2 | inactive
CC=C(C)C(=O)OC1CC(OC(C)=O)C2(C(=O)OC)COC3C2C12COC(O)(C(=O)OC)C2C(C)(C12OC1(C)C1CC2OC2OC=CC21O)C3O (centres undefined) | inactive
O=C1CC2OCC=C3CN4CCC56c7ccccc7N1C5C2C3CC46.O=S(=O)(O)O (centres undefined) | active
CN1CCN(c2ccccc2CN)CC1 | inactive
C[C@@H]1NC[C@@H]2CCCN2C1=O | inactive
O=C(NC(=O)c1c(F)cccc1F)Nc1ccc(Cl)cc1 | inactive
C[C@@H]1O[C@@H](OC(=O)Cc2ccccc2)[C@H](O)[C@H](O)[C@H]1O | inactive

Structure (SMILES) | cytotoxicity call
CC(=O)c1c(O)c(C)c(O)c(Cc2c(O)c3c(c(C(=O)/C=C/c4ccccc4)c2O)OC(C)(C)C=C3)c1O | inactive
C[C@H](CO)N1C[C@H](C)[C@H](CN(C)C(=O)Oc2ccc3ccccc3c2)OCc2cnnn2CCCC1=O | inactive
[N-]=[N+]=NCc1ccccc1C[C@]1(C(=O)NCCN2CCOCC2)N=C(c2ccc(OCCCO)cc2)O[C@H]1c1ccccc1N=[N+]=[N-] | active
CC[C@@]1(O)C[C@H](O[C@H]2C[C@H](N(C)C)[C@H](O)[C@H](C)O2)c2c(cc3c(c2O)C(=O)c2c(O)ccc(O)c2C3=O)[C@H]1C(=O)OC | active
Cc1nnc([C@H]2CCCNC2)o1 | inactive
N#C[C@H]1NCc2cnnn2-c2ccccc21 | inactive
COc1ccc(OC(=O)N(C)C[C@@H]2OCc3ccccc3-c3c(n(C)c4ccccc34)C(=O)N([C@@H](C)CO)C[C@@H]2C)cc1 | inactive
CN(C)C(=O)[C@@]1(Cc2ccccc2N=[N+]=[N-])N=C(c2ccc(OCCCO)cc2)O[C@H]1c1ccccc1N=[N+]=[N-] | inactive
COC(=O)[C@@]1(Cc2ccccc2N=[N+]=[N-])N=C(c2ccc(OCCCO)cc2)O[C@H]1c1ccccc1CN=[N+]=[N-] | inactive
COC(=O)C1(O)C[C@H]2CC[C@@H](C1)N2C (some centres undefined) | inactive
NC[C@@H]1CCCN2CCCC[C@H]12 | inactive
[N-]=[N+]=Nc1ccccc1C[C@@]1(C(=O)NCCN2CCOCC2)N=C(c2ccc(OCCCO)cc2)O[C@@H]1c1ccccc1N=[N+]=[N-] | inactive
COc1ccc2c(c1OC)C(=O)OC2C1c2cc3c(cc2CCN1C)OCO3 (centres undefined) | inactive
CCCCCCCCCCCCCCCC[N+](C)(C)C.[Br-] | active
CC(C)N(CCC(C(N)=O)(c1ccccc1)c1ccccn1)C(C)C.O=P(O)(O)O (centres undefined) | inactive
CO/C1=C\C(C)=C\[C@@H](C)[C@@H](O)[C@@H](C)C/C(C)=C/C=C/[C@H](OC)[C@@H]([C@@H](C)[C@@H](O)[C@H](C)C(=O)/C=C/[C@H](C)[C@H](O)C(C)C)OC1=O | inactive
Cn1c(CCN)nc2ccccc21 | inactive
NCCc1cccc(O)c1 | inactive
NCc1cccnc1 | inactive
Br.COC(=O)C1=CCCN(C)C1 | active
O[C@@]12CCCC[C@@H]1CNCC2 | inactive
OC[C@H]1O[C@@H](Oc2ccc(/C=C/c3cc(O)cc(O)c3)cc2O)[C@H](O)[C@@H](O)[C@@H]1O | inactive

Structure (SMILES) | cytotoxicity call
COCCCNC(=O)[C@@]1(Cc2ccccc2N=[N+]=[N-])N=C(c2ccc(OCCCO)cc2)O[C@H]1c1ccccc1N=[N+]=[N-] | inactive
CO[C@@H]1C=C[C@@H]2[C@H]1N2CCO (some centres undefined) | inactive
N[C@H]1Cc2ccccc2[C@@H]1O | inactive
CC12C(=O)OC(=O)C1(C)C1CCC2O1 (centres undefined) | active
NC1(c2ccccc2F)CCCC1 | inactive
CCCCOC(=O)C1=CC(=O)CC(C)(C)O1 | active
Clc1ccc(Cl)cc1 | inactive
COCC(=O)N1[C@@H]2Cn3c(ccc(C4=CCCC4)c3=O)[C@H]1[C@@H](C(=O)OC)[C@@H]2CO | inactive
C1CO[C@@]2(C1)CCNC2 | inactive
Nc1ccc(Cl)cc1Cl | inactive
CC1CC(C)C(=O)C(C(O)CC2CC(=O)NC(=O)C2)C1 (centres undefined) | active
CN(C)[C@@H]1C(=O)C(C(N)=O)=C(O)[C@@]2(O)C(O)=C3C(=O)c4c(O)cccc4[C@](C)(O)[C@H]3C[C@@H]12 | inactive
NC(=O)C12CC(CN1)C2 | inactive
Cn1cc(CN2C[C@H]3CNC[C@H]3C2)cn1 | inactive
CC[C@@H](C)C(=O)O[C@@H]1C[C@@]2(C)[C@H](c3ccoc3)OC(=O)C[C@]23O[C@@]2(C)O[C@]34[C@H](OC(=O)C(C)C)[C@@]3(O)[C@@H](OC(=O)[C@@]5(C)O[C@@H]5C)[C@@]5(C)C[C@]3(O)[C@@](C)([C@H]5CC(=O)OC)[C@@]14O2 | inactive
Br.COc1ccc2c(c1)C13CCCCC1C(C2)N(C)CC3 (centres undefined) | inactive
CN1C[C@@H]2CNC[C@@H]2C1=O | inactive
Cc1nc(N)sc1CCN | inactive
CC1=NCCN=C(C)C1N1CCOCC1 | inactive
CC(C)[N+](C)(CCC(C(N)=O)(c1ccccc1)c1ccccc1)C(C)C.[I-] | inactive
C1CNC[C@@H](N2CCCC2)C1 | inactive
